# Test results reported in PubChem BioAssay (EPA / NIEHS).
# Inconclusive results are not listed. Active and inactive are the calls of the source. Rule for the calls: active = hit-call score of the fitted dose curve at least 0.9, where 1 is the maximum; inconclusive = response in the unintended direction; inactive = score below 0.9.
# Columns and labels:
# [1] = target: rat CYP2C12, Cyp2c12 (gene 25011) (UniProt P11510); experiment: NVS_ADME_rCYP2C12: NovaScreen (NVS) CYP450-related Enzyme Activity (ADME) Assay for rat CYP2C12 (AID 2283119)
# Summary of the method: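 Fluorescent-substrate turnover by recombinant rat CYP2C12, measured at 0.5 h, normalized to acetonitrile vehicle. Chemicals screened first at a single 10 uM concentration in duplicate, with concentration series for actives.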
# [2] = target: rat CYP2C13, Cyp2c13 (gene 171521) (UniProt P20814); experiment: NVS_ADME_rCYP2C13: NovaScreen (NVS) CYP450-related Enzyme Activity (ADME) Assay for rat CYP2C13 (AID 2283121)
# Summary of the method: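 Inhibition is read as decreased fluorescent product formation, referenced to acetonitrile vehicle. Cell-free recombinant rat Cyp2c13 reaction ran 0.75 hour; compounds first at 10 uM in duplicate, then concentration series for actives.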
# [3] = target: human Acetylcholinesterase (AChE), ACHE (gene 43) (UniProt P22303); experiment: NVS_ENZ_hAChE: NovaScreen (NVS) Enzymatic Assay for human Acetylcholinesterase (AChE) (AID 2283129)
# Summary of the method: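 Actives from a duplicate single-point screen (25 uM) were followed up in concentration series. Enzyme activity read by absorbance (colorimetric) 0.33 hour after dosing, cell-free, normalized to DMSO, with loss of signal scored.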
# rat CYP2B1, gene 24300 = experiment: NVS_ADME_rCYP2B1: NovaScreen (NVS) CYP450-related Enzyme Activity (ADME) Assay for rat CYP2B1 (AID 2283117)
# Summary of the method: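 Cell-free fluorescence enzyme assay, recombinant rat CYP2B1, 0.75 h after dosing. Single-concentration duplicates at 10 uM preceded concentration series (max 20 uM) for actives; acetonitrile as negative-control baseline.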
# [4] = target: rat CYP2C11, Cyp2c11 (gene 29277) (UniProt P08683); experiment: NVS_ADME_rCYP2C11: NovaScreen (NVS) CYP450-related Enzyme Activity (ADME) Assay for rat CYP2C11 (AID 2283118)
# Summary of the method: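 Screened first at 10 uM in duplicate, hits followed by concentration-response. Recombinant rat enzyme activity monitored by fluorescence 0.33 h post-dosing, normalised to acetonitrile negative control.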
# Sequence of rat CYP2C12, Cyp2c12 (gene 25011) (P11510 whole entry, looked up): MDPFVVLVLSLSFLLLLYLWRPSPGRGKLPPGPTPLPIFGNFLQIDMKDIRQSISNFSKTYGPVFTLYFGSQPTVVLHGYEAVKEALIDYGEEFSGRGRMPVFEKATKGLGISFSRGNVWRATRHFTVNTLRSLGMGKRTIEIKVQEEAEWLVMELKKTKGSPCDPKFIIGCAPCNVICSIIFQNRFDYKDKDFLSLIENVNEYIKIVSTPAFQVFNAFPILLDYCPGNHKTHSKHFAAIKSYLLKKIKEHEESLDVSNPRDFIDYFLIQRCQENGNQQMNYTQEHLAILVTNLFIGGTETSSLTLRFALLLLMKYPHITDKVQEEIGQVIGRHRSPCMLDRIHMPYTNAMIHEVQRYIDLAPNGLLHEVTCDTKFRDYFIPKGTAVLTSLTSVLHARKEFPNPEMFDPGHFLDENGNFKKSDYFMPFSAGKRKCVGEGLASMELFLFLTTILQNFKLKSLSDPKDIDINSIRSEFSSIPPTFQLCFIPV
# Sequence of rat CYP2C13, Cyp2c13 (gene 171521) (P20814 whole entry, looked up): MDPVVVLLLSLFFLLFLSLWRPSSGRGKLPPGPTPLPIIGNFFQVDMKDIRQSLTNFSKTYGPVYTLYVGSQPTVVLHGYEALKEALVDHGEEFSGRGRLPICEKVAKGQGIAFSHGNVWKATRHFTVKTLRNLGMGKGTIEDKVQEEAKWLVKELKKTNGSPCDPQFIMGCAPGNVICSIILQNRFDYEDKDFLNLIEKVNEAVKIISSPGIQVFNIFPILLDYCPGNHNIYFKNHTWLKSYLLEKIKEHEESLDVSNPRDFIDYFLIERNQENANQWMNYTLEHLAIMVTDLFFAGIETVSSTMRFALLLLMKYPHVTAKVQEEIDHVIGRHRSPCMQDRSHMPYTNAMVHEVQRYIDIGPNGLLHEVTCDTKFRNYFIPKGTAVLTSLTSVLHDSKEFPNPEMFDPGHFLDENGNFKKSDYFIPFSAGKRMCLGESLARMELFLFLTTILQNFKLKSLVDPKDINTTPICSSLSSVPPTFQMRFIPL
# Sequence of rat CYP2C11, Cyp2c11 (gene 29277) (P08683 whole entry, looked up): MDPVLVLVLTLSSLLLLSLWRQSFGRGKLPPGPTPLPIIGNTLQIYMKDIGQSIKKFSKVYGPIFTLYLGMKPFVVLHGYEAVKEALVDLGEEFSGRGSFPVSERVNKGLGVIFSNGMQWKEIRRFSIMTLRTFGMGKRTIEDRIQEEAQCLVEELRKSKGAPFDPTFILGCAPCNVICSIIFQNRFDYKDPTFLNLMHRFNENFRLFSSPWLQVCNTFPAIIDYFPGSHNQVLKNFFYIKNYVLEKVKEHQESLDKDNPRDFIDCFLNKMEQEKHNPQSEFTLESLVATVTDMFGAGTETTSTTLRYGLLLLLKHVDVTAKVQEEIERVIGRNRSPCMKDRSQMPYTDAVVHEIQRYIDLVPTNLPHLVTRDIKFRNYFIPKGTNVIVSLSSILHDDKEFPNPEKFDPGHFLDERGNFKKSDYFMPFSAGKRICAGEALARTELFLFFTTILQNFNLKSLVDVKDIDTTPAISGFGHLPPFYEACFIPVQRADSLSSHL
# Sequence of human Acetylcholinesterase (AChE), ACHE (gene 43) (P22303 whole entry, looked up): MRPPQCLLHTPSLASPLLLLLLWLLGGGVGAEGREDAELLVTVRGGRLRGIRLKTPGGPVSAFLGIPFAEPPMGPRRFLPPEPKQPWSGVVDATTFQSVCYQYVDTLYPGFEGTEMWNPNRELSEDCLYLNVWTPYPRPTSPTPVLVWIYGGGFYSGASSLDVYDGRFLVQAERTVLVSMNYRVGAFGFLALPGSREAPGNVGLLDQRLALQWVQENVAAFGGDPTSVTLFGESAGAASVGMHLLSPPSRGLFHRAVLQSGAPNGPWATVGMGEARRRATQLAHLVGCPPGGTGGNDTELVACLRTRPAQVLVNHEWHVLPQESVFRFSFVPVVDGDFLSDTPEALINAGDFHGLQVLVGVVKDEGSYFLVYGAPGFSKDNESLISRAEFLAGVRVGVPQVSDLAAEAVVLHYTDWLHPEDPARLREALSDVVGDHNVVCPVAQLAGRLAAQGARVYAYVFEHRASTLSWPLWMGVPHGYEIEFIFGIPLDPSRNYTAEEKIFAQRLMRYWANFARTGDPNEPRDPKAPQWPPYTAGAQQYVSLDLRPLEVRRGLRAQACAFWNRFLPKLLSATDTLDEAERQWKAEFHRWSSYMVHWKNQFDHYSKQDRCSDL
structure (smiles),measurement,setting,value
CCOC(=O)Nc1cccc(OC(=O)Nc2ccccc2)c1,AC50,[1],10 µM (active)
same,AC50,[2],10.4 µM (active)
Oc1cccc2cccnc12,outcome,[3],inactive
CC1(C)CCC(Cc2ccc(Cl)cc2)C1(O)Cn1cncn1 (configuration not stated),AC50,"rat CYP2B1, gene 24300",0.385 µM (active)
same,AC50,[4],0.121 µM (active)
same,AC50,[1],5.15 µM (active)
same,AC50,[2],1.17 µM (active)
